Out of some 96,000 compounds screened, about 20,000 (21%) were called active. Only a sample is shown. Unmarked numbers belong to inactive results.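 Rule for the calls: active = CYP2C19 inhibition above a set limit at 5 µM in the primary screen (cut at about 50% in these data); inactive = the rest.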

Chain of Cytochrome P450 2C19 (Homo sapiens) (P33261 whole entry, looked up): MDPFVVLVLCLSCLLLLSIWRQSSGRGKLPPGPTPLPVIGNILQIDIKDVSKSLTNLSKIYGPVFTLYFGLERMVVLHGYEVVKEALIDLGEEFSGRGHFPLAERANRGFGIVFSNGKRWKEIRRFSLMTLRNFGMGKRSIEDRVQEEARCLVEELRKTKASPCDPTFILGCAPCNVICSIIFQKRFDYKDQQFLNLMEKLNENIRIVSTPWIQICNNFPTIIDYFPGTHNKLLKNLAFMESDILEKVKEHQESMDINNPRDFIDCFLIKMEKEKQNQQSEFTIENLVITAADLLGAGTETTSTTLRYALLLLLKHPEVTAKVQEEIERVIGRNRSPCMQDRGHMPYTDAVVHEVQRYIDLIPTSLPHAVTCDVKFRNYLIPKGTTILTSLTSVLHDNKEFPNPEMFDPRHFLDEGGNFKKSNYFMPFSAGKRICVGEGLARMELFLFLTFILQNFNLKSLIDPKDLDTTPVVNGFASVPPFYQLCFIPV

This test addresses Cytochrome P450 2C19 (Homo sapiens) (UniProt P33261). Description: blockers of cytochrome P450 2C19 activity – biochemical, luminescence, ADME assay, primary screen (AID 778).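 Note: plate controls were negative control wells for no effect and 2.5 mM tranylcypromine positive control for full effect.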 The following applies: CYP2C19 Supersomes, luciferin-H EGE luminescence, 30 min; at 5 µM; stronger effect = higher value.
For orientation: inhibition means the relative decrease from the control value, in per cent. In the case of `CC(C)C(=O)Nc1nnc(Sc2ccc(N(C)C)cc2)s1`, the inhibition was 47.8%.
The same measure for `Cc1nn(Cc2ccc(C(=O)N3N=C(C(F)F)CC3(O)C(F)F)cc2)c(C)c1[N+](=O)[O-]` (stereo unspecified): 10%.
Turning to `COc1ccc(OC)c(N=Cc2c(O)[nH]c3ccccc23)c1`, the inhibition was 7.7%.
As to `O=C(Nc1c(C(=O)N2CCCCC2)cnn1-c1ccccc1)c1ccco1`, the inhibition was -7.8%.
Next, `CN(C)C(=O)c1cc(Br)ccc1Cl`: 4%; `CCOc1nc(OCC)nc(-n2cc(-c3ccccc3)nn2)n1`: 3.5%.
The same measure for `Cc1ccc(S(=O)(=O)N2CCC(C(=O)N[C@@H](C)C(=O)NCCc3ccccc3)CC2)cc1`: 10.5%; for `CCn1cc(C(=O)N2CCN(C3CCCCC3)CC2)c2cc(OC)c(OC)cc2c1=O`: 13.8%; for `COCCNCCOCCOc1cccc(OC)c1`: 10.2%.
Next, `CCCn1c(SCC(=O)Nc2cccc(C(=O)OCC)c2)nnc1-c1ccoc1C`: 32.5%.
On to `CCn1c(SCC(=O)Nc2ccc(S(=O)(=O)Nc3onc(C)c3C)cc2)nnc1-c1ccccc1`, for which the inhibition is 16.5%.
Next, `CC(C)(C)NC(=O)NC(=O)COC(=O)Cn1c(C(F)(F)F)nc2ccccc21`: 54.6% (active); `C=CCn1c(=S)[nH]c2nc3c(cc2c1=O)COC(C)(C)C3`: 41.9%; `CCOc1c2ccc(C(=O)NC3CCCc4ccccc43)cc2nn1CC` (stereo unspecified): 29.9%.
Next, `CC1(C)Cc2c(C#N)c(SCc3nc4ccccc4[nH]3)nc(N3CCOCC3)c2CO1`: 80.5% (active).
The same measure for `O=C(COc1ccc(Br)cc1F)NC1CCN(Cc2ccccc2)CC1`: 22.6%.
In the case of `O=C(CC1Nc2ccccc2NC1=O)Nc1ccccc1` (stereo unspecified), the inhibition is 2.9%.
Next, `COc1c(Br)cc2c(C)c(C(=O)N3CCOCC3)oc2c1Br`: 33.1%.
Turning to `CCCOP(=O)(c1ccc(N(C)C)cc1)C(O)c1cc(OC)c(OC)c(OC)c1` (stereo unspecified), the inhibition was 16.9%.
Take `Fc1ccccc1COc1ccccc1CNCc1ccncc1`: the inhibition is 96.3% (active).
The same measure for `Cc1cc(C)nc(N2C(=O)CC(Cc3ccccc3)C2=O)n1` (stereo unspecified): 15.5%.
With `CC(=O)Nc1ccc(NC(=O)CSCc2cnn(-c3ccccc3)c2-n2cccc2)cc1`, the inhibition is 92.4% (active).
Next, `CCOC(=O)N1CCC(NC(=O)c2cnn3ccccc23)CC1`: 5.9%; `Cc1cccc(-n2c(N)c(C(=O)N3CCN(C)CC3)sc2=S)c1`: 6.5%.
The same measure for `CCOC(=O)c1nnn(-c2nonc2OC)c1-c1ccccc1`: 60.7% (active).
Take `COC(=O)c1sccc1N/N=C(\C)c1ccc(F)c(Cl)c1`: the inhibition was -0.3%.
Consider `CN(C)/C=C/C(=O)c1ccccc1F`, for which the inhibition is -7%.
The same measure for `Cc1ccsc1C(=O)OCC(=O)c1cc(C)n(CC2CCCO2)c1C` (stereo unspecified): 54.4% (active); for `Fc1ccc(N2CCN(Cc3cnc(Oc4ccc(Br)cc4)s3)CC2)cc1`: 2.8%; for `CCOC(=O)c1c(NC(=O)c2cccs2)sc(C)c1C`: -10.4%.
Take `Nc1ccc(-c2sc(N)nc2-c2ccccc2)cc1`: the inhibition was 61.8% (active).
The same measure for `CC(C)c1ccc(/C=C/C(=O)NNC(=O)c2cccnc2)cc1`: 1.1%; for `COc1ccccc1N=C(C)C1=C(O)COC1=O`: 27.5%; for `Nc1nonc1-c1nc2ccccc2n1CCC(=O)O`: -2.5%.
Take `Cc1nnc(NC(=O)CSc2nc(C3CCCCC3)nc3ccccc23)s1`: the inhibition is -1.4%.
As to `COc1ccccc1NC1=NC(c2ccc(Cl)cc2)N=C(N)N1` (stereo unspecified), the inhibition is 92.6% (active).
For `COCC(=O)Nc1nnc(COc2ccccc2)s1`, the inhibition was -3%.
The same measure for `S=c1[nH]nc(-c2ccc(Cl)cc2)n1CC1CCCO1` (stereo unspecified): 41.3%; for `CCC(=O)c1ccc(OCC(O)CN2CC(C)OC(C)C2)cc1` (stereo unspecified): 39.4%; for `CC(C)NS(=O)(=O)c1ccc(CCC(=O)N2CCOCC2)cc1`: 14.2%.
The same measure for `CCn1nnc(NC(=O)c2cc(Cl)c(OC)c(Cl)c2)n1`: 61.3% (active); for `COc1ccccc1NC(=O)c1ccc(C)s1`: 36.8%.
Next, `CCOC(=O)c1sc(=S)n(-c2cccc(OC)c2)c1N`: 31.5%; `O=c1c(-c2ccccc2)coc2c(CN3CCOCC3)c(O)ccc12`: 10.1%.
With `O=C(Nc1cccc(-c2nc3ncccc3o2)c1)c1ccco1`, the inhibition was 5.2%.
Next, `COc1ccc(CNC(=O)C2CCN(S(=O)(=O)N3CCOCC3)CC2)cc1`: -11.9%.
Next, `Cc1cc(=O)oc(C)c1C(=O)NCc1ccc(F)cc1`: 33.5%; `Cc1ccc(N(Cc2ccc(C(=O)Nc3ccccc3C(=O)NCc3ccco3)cc2)S(C)(=O)=O)cc1C`: 87.7% (active); `Cc1nn(Cc2ccc(F)cc2)c(C)c1NC(=O)c1noc2c1CCc1ccccc1-2`: 1%.
Take `OCCN1CCOCCOCCN(CCO)CCN(CCO)CC1`: the inhibition is 16.6%.
Next, `CCNC(=O)NC(=O)C(C)OC(=O)c1cc(S(=O)(=O)N2CCCCCC2)ccc1OC` (stereo unspecified): 66% (active); `O=c1ccc2cc(S(=O)(=O)N3CCN(c4ccccc4)CC3)ccc2o1`: 1.3%; `CC1CCCCN1S(=O)(=O)c1ccc(C(=O)Nc2nnc(-c3cccs3)o2)cc1` (stereo unspecified): 10.3%.
Consider `COc1ccc(COC(=O)c2n[nH]c3ccccc23)cc1F`, for which the inhibition was 57.1% (active).
The same measure for `CCC(CC)C(=O)N1CC(=O)Nc2ccc(Br)cc2C1c1ccccc1` (stereo unspecified): 47.6%; for `O=C(c1ccccn1)c1ncc(C(F)(F)F)cc1Cl`: 44.3%.
Consider `Cc1nonc1NC(=O)c1ccccc1Br`, for which the inhibition was -11.9%.
Next, `CCOC(=O)C1C(=O)NCC1c1ccccc1` (stereo unspecified): -0.1%; `COc1ccc(Cn2nnc3c(=O)[nH]c(C4CCN(C(=O)c5ccccc5Cl)CC4)nc32)cc1`: 57.2% (active).
Next, `C=CCN(c1ccc(C(N)=O)cc1)S(C)(=O)=O`: -3.9%.
As to `Fc1ccc2[nH]c3c(N4CCSCC4)ncnc3c2c1`, the inhibition is 58.5% (active).
In the case of `Fc1ccccc1OCCSc1nc2ccccc2o1`, the inhibition was 46.8%.
Consider `CC(=O)Nc1ccc(N2CCOCC2)c(C(=O)Nc2cccc(C)c2)c1`, for which the inhibition was 53.3% (active).
For the compound `O=C(c1ccco1)N(Cc1nc2ccccc2c(=O)[nH]1)C1CCCC1`, the inhibition is 7.2%.
Consider `Cc1cc(C)cc(N(CC(=O)N2CC=C(c3ccccc3)CC2)S(=O)(=O)c2c(C)noc2C)c1`, for which the inhibition was 89.1% (active).
The same measure for `Cc1nnc2sc(-c3ccco3)nn12`: -0.9%; for `O=C(Cn1nnc2ccccc2c1=O)Nc1cc(C(F)(F)F)ccc1N1CCOCC1`: 31%.
The same measure for `CCOC(=O)c1cccc(NC(=O)C2CCCN(S(=O)(=O)c3cnc[nH]3)C2)c1` (stereo unspecified): 58.5% (active); for `CCCCc1nc2ccccc2c(=O)n1NC(=O)c1c(O)c2cccc3c2n(c1=O)CC3`: 8%.
The same measure for `CCC1SC2=NCCN2C1(O)c1ccc(Cl)cc1` (stereo unspecified): 94.6% (active); for `Cc1nc(SCC(=O)N2CCc3ccccc3C2)c2c(C)c(C)sc2n1`: 20%; for `N#C/C=C1\Sc2ccccc2C(=O)N1CC(=O)N1CCN(S(=O)(=O)c2ccccc2)CC1`: -22.8%.
For the compound `COc1ccc(OC)c(-n2cc3c(=O)n(C)c(=O)n(C)c3c2)c1`, the inhibition was 38.6%.
Next, `N#Cc1ccsc1NC(=O)CN1CCCCC1`: -6.2%; `Cc1cc(=O)oc(C)c1C(=O)Nc1cnc2ccccc2c1`: 0.8%.
The same measure for `Cc1cc(C(=O)NCCCc2ccccc2)no1`: 10.8%; for `COc1ccc(OC)c(NC(=O)Cn2c(=O)oc3ccccc32)c1`: 42.2%; for `CCCCCN1CC(O)=C(c2nc(-c3ccc(Cl)cc3)cs2)C1=N`: 7.1%.
Consider `O=C(C(NS(=O)(=O)c1cccc2nsnc12)c1ccccc1)N1CCN(c2ccccn2)CC1` (stereo unspecified), for which the inhibition was 35.6%.
The same measure for `COc1ccccc1NC(=O)c1ccc2nc(N3C(=O)CCC3=O)sc2c1`: 13.6%.
The same measure for `CCCNC(=O)N1CCN(C(=O)NCCC)CC1`: 4.5%; for `O=C1OC(c2ccc(Cl)cc2)=N/C1=C\c1cccnc1`: 33.1%.
Next, `CCNC(=O)c1sccc1-n1cccc1`: 16.3%.
As for `O=C(C1CCCO1)N(Cc1ccccc1)c1ccccc1` (stereo unspecified), the inhibition is 0%.
`Cc1ccc(CNC(=O)C2CC(=O)N(C3CCCCCCC3)C2)cc1` (stereo unspecified): the inhibition was -2.5%.
The same measure for `N#Cc1c(N)sc2c1CCN(C(=O)OCc1ccccc1)C2`: 92.8% (active).
Next, `Cc1ccc(-n2ncc3c(=O)n(-c4ccc(C)c(C)c4)c(-c4ccco4)nc32)cc1`: 30.9%; `O=C1CC2(CCCCC2)Oc2ccc(OCC(=O)N3CCOCC3)cc21`: -3.8%; `O=C(O)CSCNC(=O)CC12CC3CC(CC(C3)C1)C2`: 11.3%.
For `O=C(CCS(=O)(=O)Cc1ccccc1F)NCCCN1CCCCC1`, the inhibition is 22.6%.
Next, `COC(=O)c1ccc(COC(=O)c2c(C)nn(Cc3ccccc3Cl)c2Cl)o1`: 90.5% (active).
Turning to `CC(Sc1sc(=S)sc1SC(C)C(=O)O)C(=O)O` (stereo unspecified), the inhibition is -1.4%.
The same measure for `COc1ccc(S(=O)(=O)Nc2c(C)n(C)n(-c3ccccc3)c2=O)cc1`: -4.1%; for `CCOc1ccc(-c2cn(S(=O)(=O)c3cccc4nsnc34)nc2N)cc1`: 3.8%; for `CCOc1nc(NCCN2CCOCC2)nc(Nc2ccc(C)cc2)n1`: 11.1%.
For `Cc1ccccc1OCC(=O)Nc1ccc(N2CCN(C(=O)C(C)C)CC2)c(Cl)c1`, the inhibition was 42.7%.
Next, `O=C(c1cccs1)N1CCCC(c2nc(-c3ccc(F)cc3)no2)C1` (stereo unspecified): 64% (active); `CCC(C)NC(=O)c1cc(Cl)ccc1OC` (stereo unspecified): 22%; `Oc1ccccc1/C=N/n1c(-c2cccs2)n[nH]c1=S`: -14.5%.
Next, `Cc1ccc(NC(=O)CS(=O)CC(=O)N(c2ccccc2)C(C)C(=O)NC2CCCC2)cc1` (stereo unspecified): 9.7%.
Next, `Cc1cccc(NC(=O)CSc2nc3c(c(=O)[nH]2)CCCC3)c1C`: 17.6%.

(Values after PubChem BioAssay AID778 (Sanford-Burnham Center for Chemical Genomics, 2007).)
